Assay results published in PubChem BioAssay (NCI).
The panel holds about 83,000 compounds, 20% with a hit somewhere; the sample as a whole holds those more often.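 Results are percent growth after 48 hours of single-concentration exposure. 100 means growth as in untreated cells, lower positive values show inhibition; negative values down to -100 show cell death.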 Values without a mark were called inactive. The source made the active and inactive calls. Rule for the calls: active = growth percent below 10; inactive = the rest.

The compounds below were run on DU-145 prostate (assay: NCI-60 one-dose screen, 48 h (100 = growth as untreated, 0 = no growth, -100 = all killed)). Conditions: 10 µM unless noted.

Q: How did the growth turn out when `Fc1ccc(-c2nnc(-c3c(-c4ccc(F)cc4)nc4ncccn34)o2)cc1` was run?
A: 103%

Q: How did the growth turn out when `S=c1[nH]nc2sc3ccccc3n12` was run?
A: 121%

Q: With `Clc1ccc2nc(Cl)c3ccccc3c2c1` as the compound, how does the growth read?
A: 62.9%

Q: With `CCOC(Cc1c(N)[nH]c(=S)[nH]c1=O)OCC` as the compound, how does the growth read?
A: 115%

Q: `COc1ccc(-c2nnc(COc3ccc(NC(=O)Nc4cc(C(F)(F)F)cc(C(F)(F)F)c4)cc3F)o2)cc1` was tested. Which growth did it give?
A: 12.4%

Q: For `Clc1cccc(Cc2cn3cc(-c4ccccc4)nc3s2)c1`, which growth is on record?
A: 52.4%

Q: For `ClC1=C(Cl)C(Cl)=C(Cl)C1=C/C=C/c1ccccc1`, which growth is on record?
A: -46.5% (active)

Q: With `O=[N+]([O-])c1cnc(Sc2ccncn2)c([N+](=O)[O-])c1` as the compound, how does the growth read?
A: 109%

Q: `O=C(N1CCC(CN=c2cc3n(-c4ccc(Cl)cc4)c4ccccc4nc-3cc2Nc2ccc(Cl)cc2)CC1)N1CC1` was tested. Which growth did it give?
A: -95.3% (active)

Q: For `COc1cc(/C=C2\CCC/C(=C\c3ccc(OCC4CO4)c(OC)c3)C2=O)ccc1OCC1CO1` (stereo unspecified), which growth is on record?
A: 7.14% (active)

Q: Which growth does the source give for `COc1ccc(-n2nnc(C(=O)O)c2-c2cc(OC)c(OC)c(OC)c2)cc1` here?
A: 116%

Q: How did the growth turn out when `Nc1nc(N)c([N+](=O)[O-])c(=O)[nH]1` was run?
A: 113%

Q: With `Oc1[nH]c2ccccc2c1/C=c1/ccc2c(c1)N=C(c1cc(F)cc(F)c1)N=2` as the compound, how does the growth read?
A: 72.1%

Q: How did the growth turn out when `O=c1ccn(C2CCCO2)c(=O)[nH]1` (stereo unspecified) was run?
A: 109%

Q: `COc1ccc2nc3cc(Cl)ccc3c(Nc3cc(C(C)C)c(O)cc3C)c2c1` was tested. Which growth did it give?
A: 52.3%

Q: For `COc1ccc(-c2cnnn2-c2cc(OC)c3c(c2)OCO3)cc1`, which growth is on record?
A: 12.8%
